# Reference: PubChem BioAssay
# Where “and” joins values, the source holds several entries; their conditions need not be identical. Equal entries are not always repeated. Inconclusive results are not listed. For some of these results: Results with a measured potency or affinity are listed apart. Where a structure was tested more than once in an assay, its records may differ in their call. Calls of active or inactive are those of the source.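 How the source made its calls, unless noted: active means compounds whose cell count with miR-34 switched on is under 0.7 times the count with it off; inactive means the rest.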
# How the values were obtained:
# [1] = target: 6-phosphogluconate dehydrogenase, decarboxylating (Homo sapiens) (UniProt P52209); experiment: 6PGD enzyme inhibitors, primary screen, biochemical, human, recombinant enzyme, NADPH absorbance (AID 1159550;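 active means at least 20% inhibition of 6-phosphogluconate dehydrogenase activity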); conditions: recombinant 6PGD, NADPH absorbance 341 nm; at 10 µM; stronger effect = higher value
# [2] = growth inhibition of DIPG glioma cells, dose response, cell-based, SU-DIPG-XIII, MIPE4.0, CellTiter-Glo, qHTS (AID 1347061; cut-off not given, nearly all actives have AC50 up to about 37 µM;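 further: cells exposed to compound for 48 hours before readout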); conditions: SU-DIPG-XIII viability, CellTiter-Glo ATP luminescence
# [3] = growth inhibition of DIPG glioma cells, dose response, cell-based, JHH-DIPG-1, MIPE4.0, CellTiter-Glo, qHTS (AID 1347062; cut-off not given, nearly all actives have AC50 up to about 27 µM); conditions: JHH-DIPG-1 viability, CellTiter-Glo ATP luminescence
# [4] = growth inhibition of DIPG glioma cells, dose response, cell-based, SU-DIPG-IV, MIPE4.0, CellTiter-Glo, qHTS (AID 1347063; cut-off not given, nearly all actives have AC50 up to about 30 µM;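 further: compound exposure lasted 48 hours before the viability readout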); conditions: SU-DIPG-IV viability, CellTiter-Glo ATP luminescence
# [5] = target: Mitogen-activated protein kinase 7 (Homo sapiens) (UniProt Q13164); experiment: ERK5 transactivation activators in reporter cells, primary screen, cell-based, HTS (AID 1508626;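 active means luciferase signal above three times the same-plate solvent-only control wells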;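 further: luciferase driven by Gal4-ERK5 fusion binding five Gal4 sites before minimal TATA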); conditions: HeLa Gal4-ERK5 transactivation, 18 h, at 5 µM, stronger effect = higher value
# [6] = liver-stage malaria parasite growth inhibition, primary screen, cell-based, HepG2, luciferase luminescence, HepG2 viability (AID 624349; in the data active means parasite load remaining mostly below about 12%, no sharp cut-off; inactive means mostly above about 10%;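 further: 100% = mean of DMSO negative control wells on the same plate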); conditions: P. berghei liver stage in HepG2, luciferase luminescence, concentration not given here; parasite load remaining: stronger effect = lower value; viability: measured here: HepG2 viability without parasites
# [7] = JHH-DIPG-1 glioma cell viability, MIPE5.0 library, CellTiter-Glo luminescence, qHTS (AID 1347067; cut-off not given, nearly all actives have AC50 up to about 26 µM;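 further: cells exposed to compound for 48 hours before readout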); conditions: JHH-DIPG-1 glioma viability, CellTiter-Glo ATP luminescence
# [8] = sensitizers of A549 cells to miR-34 induction, primary screen, imaging, A549 dox-inducible miR-34, nuclei and caspase counts (AID 1347080); conditions: A549 miR-34 inducible, Hoechst nuclei count, 48 h
# [9] = target: NAD(+) hydrolase SARM1 (Homo sapiens) (UniProt Q6SZW1); experiment: SARM1 TIR NADase inhibitors, cell lysate, NAD-Glo luminescence (AID 1508614;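 active means compound whose remaining NAD level is above about 45 nM, limit read from the data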); conditions: SAM-TIR HEK293T lysate NADase, at 1 µM, stronger effect = higher value
# [10] = polyglutamine-triggered caspase-3 activation inhibitors, cell-based (AID 1583); conditions: polyglutamine-induced caspase-3 activation, cell assay; stronger effect = higher value;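 tested at 10 µM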
# [11] = suppressors of polyQ aggregation in yeast, 75Q-TubU reporter (AID 1593); conditions: Yeast 75Q polyglutamine aggregation reporter
# [12] = rescue of polyQ-huntingtin neuronal dysfunction in worms, whole organism, C. elegans mechanosensory neurons, N-terminal huntingtin (AID 1599); conditions: touch response, stronger effect = higher value
# [13] = inhibitors of mitochondrial cytochrome c release, biochemical, purified mitochondria (AID 1603); conditions: stronger effect = lower value;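 further: mouse liver mitochondria challenged with calcium chloride; signal normalized to the plate average as 100%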
# [14] = inhibitors of polyQ protein aggregation (AID 1604); conditions: polyglutamine-induced protein aggregation inhibition assay; stronger effect = higher value; tested at 2.5 µM
# [15] = enhancers of glutamate uptake in motor neurons, MN-1 cell line (AID 1612); conditions: MN-1 motor neuron cells, stronger effect = higher value;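 further: tested at 1 µM final; 0% = mean of DMSO vehicle wells on each plate; positive means more glutamate uptake than control and negative means less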
# [16] = suppressors of polyglutamine aggregation in yeast, 75Q-TubH (AID 1616); conditions: S. cerevisiae 75Q-TubH polyglutamine aggregation suppression; stronger effect = higher value
# [17] = viability rescue of complex I mutant cybrids, primary screen, cell-based, galactose medium, ATP luminescence (AID 1645843;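 active means z-score of at least 1.8 in each of two replicates, scored against plate mean and spread of sample wells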;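 further: positive z means more ATP and so rescue of galactose-driven cybrid death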); conditions: complex I mutant cybrid cells, 72 h, stronger effect = higher value
# [18] = survival rescue of mitochondrial mutant cells in low glucose, primary screen, MELAS cybrids, Rieske KO mouse fibroblasts, CellTiter-Glo (AID 1508586;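 active means mean z-score across replicates of 1.96 or higher in either the MELAS or the Rieske mutant cell line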;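 further: z relative to plate mean and SD of compound and empty wells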)
# [19] = stronger effect = lower value, cell number ratio, induced over uninduced
# [20] = measured here: relative caspase fold change +Dox/-Dox
# [21] = measured here: total cells with miR-34 induction, stronger effect = lower value
# [22] = measured here: total cells without miR-34 induction
# [23] = MELAS cybrid survival, CellTiter-Glo 48 h, stronger effect = higher value
# [24] = Rieske KO mouse fibroblast survival, CellTiter-Glo 72 h
# Chain of 6-phosphogluconate dehydrogenase, decarboxylating (Homo sapiens) (P52209 whole entry, looked up): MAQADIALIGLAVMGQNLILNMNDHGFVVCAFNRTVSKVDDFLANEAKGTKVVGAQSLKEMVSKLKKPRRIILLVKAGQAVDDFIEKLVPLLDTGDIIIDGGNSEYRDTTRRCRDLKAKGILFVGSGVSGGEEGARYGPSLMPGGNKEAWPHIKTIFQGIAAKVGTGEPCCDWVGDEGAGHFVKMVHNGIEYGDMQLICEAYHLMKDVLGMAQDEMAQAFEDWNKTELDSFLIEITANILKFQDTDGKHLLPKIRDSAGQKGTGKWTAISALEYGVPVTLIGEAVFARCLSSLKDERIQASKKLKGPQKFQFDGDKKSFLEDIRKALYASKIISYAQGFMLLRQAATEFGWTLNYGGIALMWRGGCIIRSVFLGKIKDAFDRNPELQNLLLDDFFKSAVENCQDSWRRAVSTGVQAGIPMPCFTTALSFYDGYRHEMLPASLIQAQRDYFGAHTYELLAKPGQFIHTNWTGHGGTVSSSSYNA
# Chain of Mitogen-activated protein kinase 7 (Homo sapiens) (Q13164 whole entry, looked up, the tested form may be a part): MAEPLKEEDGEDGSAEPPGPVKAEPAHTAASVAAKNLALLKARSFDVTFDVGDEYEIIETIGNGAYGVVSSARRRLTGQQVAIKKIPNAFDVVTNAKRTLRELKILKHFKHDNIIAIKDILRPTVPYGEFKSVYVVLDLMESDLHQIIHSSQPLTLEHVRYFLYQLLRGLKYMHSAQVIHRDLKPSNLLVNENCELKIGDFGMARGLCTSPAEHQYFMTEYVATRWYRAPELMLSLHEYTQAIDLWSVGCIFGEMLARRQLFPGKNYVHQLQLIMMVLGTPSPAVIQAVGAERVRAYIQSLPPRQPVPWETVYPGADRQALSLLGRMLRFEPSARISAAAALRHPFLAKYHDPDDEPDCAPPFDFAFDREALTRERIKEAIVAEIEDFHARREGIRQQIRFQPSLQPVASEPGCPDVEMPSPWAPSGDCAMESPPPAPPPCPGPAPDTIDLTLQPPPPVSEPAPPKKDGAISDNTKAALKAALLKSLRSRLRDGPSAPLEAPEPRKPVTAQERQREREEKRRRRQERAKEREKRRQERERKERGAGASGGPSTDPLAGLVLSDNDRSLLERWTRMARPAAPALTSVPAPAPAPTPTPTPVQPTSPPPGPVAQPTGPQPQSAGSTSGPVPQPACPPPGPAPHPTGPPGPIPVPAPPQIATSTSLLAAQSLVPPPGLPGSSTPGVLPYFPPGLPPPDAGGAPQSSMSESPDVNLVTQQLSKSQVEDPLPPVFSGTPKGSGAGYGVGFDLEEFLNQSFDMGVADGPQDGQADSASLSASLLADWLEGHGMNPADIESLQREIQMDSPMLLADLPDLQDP
# Chain of NAD(+) hydrolase SARM1 (Homo sapiens) (Q6SZW1 whole entry, looked up): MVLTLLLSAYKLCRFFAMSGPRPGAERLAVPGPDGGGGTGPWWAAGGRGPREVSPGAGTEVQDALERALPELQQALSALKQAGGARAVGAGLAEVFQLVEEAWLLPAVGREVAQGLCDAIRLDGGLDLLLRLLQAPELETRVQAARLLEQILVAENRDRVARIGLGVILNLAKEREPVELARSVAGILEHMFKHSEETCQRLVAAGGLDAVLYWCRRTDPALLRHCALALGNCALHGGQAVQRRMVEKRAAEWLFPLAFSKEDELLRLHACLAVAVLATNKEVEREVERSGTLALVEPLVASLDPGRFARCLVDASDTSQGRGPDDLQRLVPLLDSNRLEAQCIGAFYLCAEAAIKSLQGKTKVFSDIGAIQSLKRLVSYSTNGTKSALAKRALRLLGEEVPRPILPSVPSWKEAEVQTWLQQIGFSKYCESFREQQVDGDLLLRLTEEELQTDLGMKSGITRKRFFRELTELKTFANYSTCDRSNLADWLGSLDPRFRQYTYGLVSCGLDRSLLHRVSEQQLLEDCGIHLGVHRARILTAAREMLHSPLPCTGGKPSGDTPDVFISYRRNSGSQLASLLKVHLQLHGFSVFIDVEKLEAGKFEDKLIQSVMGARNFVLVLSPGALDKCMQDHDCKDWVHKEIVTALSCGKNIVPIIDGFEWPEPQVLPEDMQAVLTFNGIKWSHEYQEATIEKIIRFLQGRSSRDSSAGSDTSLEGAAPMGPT
smiles,measurement,setting,value
COc1c(O)cc2c(c1O)[C@@H]1O[C@H](CO)[C@@H](O)[C@H](O)[C@H]1OC2=O,inhibition,[1],2.56% (inactive)
same,outcome,[2],inactive
same,outcome,[3],inactive
same,outcome,[4],inactive
same,luciferase signal,[5],48 AU (inactive)
CCC(=O)NCC[C@@H]1CCc2ccc3c(c21)CCO3,parasite load remaining,[6],159% (inactive) and -0.665% (active)
same,viability,[6],88.5% and 95.2%
same,inhibition,[1],11.8% (inactive)
same,outcome,[2],inactive
same,outcome,[3],inactive
same,outcome,[4],inactive
same,outcome,[7],inactive
same,fold change,[8]; [19],0.882 (inactive)
same,fold change,[8]; [20],7.18
same,cell count,[8]; [21],11800
same,cell count,[8]; [22],13400
same,remaining NAD,[9],10 nM (inactive)
same,luciferase signal,[5],72 AU (inactive)
CCCn1c(=O)c2[nH]c(C3CCCC3)nc2n(CCC)c1=O,inhibition,[10],8.56%
same,score,[11],1.24
same,rescue above control,[12],18.1
same,cytochrome c release ratio,[13],0.92
same,inhibition of aggregation,[14],1.59%
same,glutamate uptake change,[15],-12.9%
same,aggregation suppression score,[16],1.32
same,inhibition,[1],11.4% (inactive)
same,fold change,[8]; [19],1.02 (inactive) and 0.942 (inactive)
same,fold change,[8]; [20],1.07 and 0.717
same,cell count,[8]; [21],7850 and 7600
same,cell count,[8]; [22],7700 and 8070
same,z-score,[17],1.02 (inactive) and 0.16 (inactive)
C[C@@]12C[C@@]3(O)O[C@@H](O1)[C@]1(COC(=O)c4ccccc4)[C@H]3C[C@@]12O[C@@H]1O[C@H](CO)[C@@H](O)[C@H](O)[C@H]1O,inhibition,[1],-7.19% (inactive)
same,outcome,[2],inactive
same,outcome,[3],inactive
same,luciferase signal,[5],60 AU (inactive)
O=C(/C=C/c1ccc(O)c(O)c1)O[C@H](Cc1ccc(O)c(O)c1)C(=O)O,inhibition,[1],-3.01% (inactive)
same,fold change,[8]; [19],0.903 (inactive) and 0.98 (inactive)
same,fold change,[8]; [20],1.31 and 0.699
same,cell count,[8]; [21],5220 and 9720
same,cell count,[8]; [22],5780 and 9920
same,luciferase signal,[5],44 AU (inactive)
same,z-score,[17],0.02 (inactive)
COc1ccc(C(Cl)=C(c2ccc(OC)cc2)c2ccc(OC)cc2)cc1,parasite load remaining,[6],9.26% (inactive) and 45.4% (inactive) and 50.6% (inactive)
same,viability,[6],85.2% and 70.2% and 89.6%
same,inhibition,[1],7.15% (inactive)
same,fold change,[8]; [19],0.946 (inactive) and 0.925 (inactive)
same,fold change,[8]; [20],1.03 and 1.43
same,cell count,[8]; [21],9940 and 11400
same,cell count,[8]; [22],10500 and 12300
same,z-score,[18]; [23],0.437 (inactive)
same,z-score,[18]; [24],0.0944
same,luciferase signal,[5],40 AU (inactive)
O=C1O[C@H]([C@@H](O)CO)C(O)=C1O,parasite load remaining,[6],-6.73% (active)
same,viability,[6],110%
same,inhibition,[1],-9.94% (inactive)
same,fold change,[8]; [19],0.839 (inactive)
same,fold change,[8]; [20],1.22
same,cell count,[8]; [21],7560
same,cell count,[8]; [22],9010
same,z-score,[18]; [23],-0.883 (inactive)
same,z-score,[18]; [24],-0.395
same,remaining NAD,[9],10 nM (inactive)
same,luciferase signal,[5],60 AU (inactive)
C[C@H](CCC(=O)O)[C@H]1CC[C@H]2[C@@H]3CC[C@@H]4C[C@H](O)CC[C@]4(C)[C@H]3CC[C@]12C,parasite load remaining,[6],106% (inactive)
same,viability,[6],101%
same,inhibition,[1],3.51% (inactive)
same,fold change,[8]; [19],0.876 (inactive)
same,fold change,[8]; [20],1.28
same,cell count,[8]; [21],8840
same,cell count,[8]; [22],10100
same,z-score,[18]; [23],0.139 (inactive)
same,z-score,[18]; [24],-0.0326
same,luciferase signal,[5],76 AU (inactive)
